Measurements as given in PubChem BioAssay (Tox21).
Results filed as inconclusive are left out. The source made the active and inactive calls. Unless noted, calls follow the shape of the full dose curve.

Tests used:
[1] = Nuclear factor erythroid 2-related factor 2/antioxidant responsive element (Nrf2/ARE) small molecule agonists: qHTS cell viability counter screen in human keratinocytes (AID 1919968; active = well fitted curve in the direction sought with a large enough effect in the repeat runs; an effect the other way counts as inactive or inconclusive; also: nearly all actives have a fitted effect of over 55% in size)
Procedure, shortened: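 Cytotoxicity was multiplexed with the Nrf2/ARE luciferase assay in the same wells. Stably transfected HaCaT keratinocytes were treated with test compounds for 23 h at 37 C. Cell viability was then measured by CellTiter-Fluor fluorescence.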

[2] = Nuclear factor erythroid 2-related factor 2/antioxidant responsive element (Nrf2/ARE) small molecule agonists: luciferase reporter gene qHTS assay in human keratinocytes (AID 1919969); also: nearly all actives have a fitted effect of over 35% in size
[3] = target: Gonadotropin-releasing hormone receptor (Homo sapiens) (UniProt P30968); experiment: Human gonadotropin-releasing hormone receptor (GnRHR) small molecule agonists, calcium flux assay in GnRHR-HEK293 cells (AID 1920063); also: nearly all actives have a fitted effect of over 35% in size
Procedure, shortened: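 Agonist activity was measured as intracellular calcium flux in HEK293 cells engineered to stably express human GnRHR. After dye loading for 1 hour at 37 C, compounds in DMSO were added and fluorescence was followed for 3 minutes.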

[4] = target: KiSS-1 receptor (Homo sapiens) (UniProt Q969F8); experiment: Human kisspeptin (KISS1R) small molecule agonists, calcium flux assay in KISS1R-HEK293 cells (AID 1920064; active = well fitted curve in the direction sought with a large enough effect in the repeat runs; an effect the other way counts as inactive or inconclusive)
Procedure, shortened: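 Agonist activity is monitored as intracellular calcium rise in engineered HEK293 cells carrying human KISS1R. Cells are dye-loaded for 1 h at 37 C before compound addition, and fluorescence is recorded for 3 min.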

[5] = G protein-coupled receptor (GPCR) small molecule agonists, calcium flux assay: HEK293 wild type cell line counter screen (AID 1920065)
Procedure, shortened: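 Seed cells, incubate 18 h (37 C, 5% CO2); add calcium dye, 1 h at 37 C; pin-transfer compounds, ATP control or DMSO; read fluorescence 480/540 nm each second for 3 min.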

[6] = p53 small molecule agonists, cell-based qHTS assay with human liver microsomes (AID 1963577)
Procedure, shortened: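 p53RE-bla cells, 4,000/well, compound added after 5 h, with human liver microsomes 0.5 mg/mL and NADPH 0.5 mg/mL final; 16 h at 37 C, then LiveBLAzer 2 h RT, fluorescence.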

[7] = p53 small molecule agonists, cell-based qHTS assay with rat liver microsomes (AID 1963578)
Procedure, shortened: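 p53RE-bla cells, 4,000/well, pre-incubated 5 h, then given compounds plus rat liver microsomes (0.5 mg/mL final) and NADPH (0.5 mg/mL final). Incubation 16 h at 37 C; beta-lactamase reporter read by LiveBLAzer fluorescence after 2 h at room temperature.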

[8] = p53 small molecule agonists, cell-based qHTS assay with human liver microsomes: qHTS cell viability counter screen (AID 1963579); also: nearly all actives have a fitted effect of over 45% in size
Procedure, shortened: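 p53RE-bla cells, 4,000/well, dosed 5 hours after plating, with human liver microsomes (0.5 mg/mL final) plus NADPH (0.5 mg/mL final), 16 hours at 37 C. Viability read as CellTiter-Glo luminescence after 30 min at room temperature.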

[9] = p53 small molecule agonists, cell-based qHTS assay with rat liver microsomes: qHTS cell viability counter screen (AID 1963580); also: nearly all actives have a fitted effect of over 45% in size
Procedure, shortened: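 After the beta-lactamase ratio was read, CellTiter-Glo was added to the same wells and luminescence measured at 30 min; cells had been treated 16 h at 37 C with compounds, rat liver microsomes and NADPH (0.5 mg/mL final each).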

[10] = p53 small molecule agonists, cell-based qHTS assay: qHTS cell viability counter screen (AID 1963581); also: nearly all actives have a fitted effect of over 45% in size
Procedure, shortened: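 Viability was counter-screened in parallel with the p53 agonist reporter by measuring intracellular ATP luminescence in the same HCT-116 p53RE-bla wells after 16 h compound treatment at 37 C.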

[11] = p53 small molecule agonists, cell-based qHTS assay (AID 1963582; active = well fitted activation curve with a large enough effect in the signal ratio in the repeat runs, not every such curve was filed as active; the % refers to the signal ratio)
Procedure, shortened: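 Cells carrying a p53-responsive bla reporter are treated with test compounds for 16 h at 37 C; beta-lactamase activity is then detected with LiveBLAzer B/G FRET substrate after 2 h at room temperature.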

[12] = target: 5-hydroxytryptamine receptor 2A (Homo sapiens) (UniProt P28223); experiment: 5-hydroxytryptamine receptor 2A (HTR2A) small molecule antagonists, cell-based qHTS assay (AID 1963586); also: nearly all actives have a fitted effect of over 45% in size
Procedure, shortened: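 CHO cells stably expressing human HTR2A were plated for 18 h at 37 C, then loaded with calcium dye for 1 h. Compounds were preincubated 5 min at room temperature before DOI (4 nM solution) was added. Kinetic fluorescence was read for 3 min.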

[13] = target: 5-hydroxytryptamine receptor 2A (Homo sapiens) (UniProt P28223); experiment: 5-hydroxytryptamine receptor 2A (HTR2A) small molecule agonists, cell-based qHTS assay (AID 1963587); also: nearly all actives have a fitted effect of over 30% in size
Procedure, shortened: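 CHO cells stably expressing human HTR2A, plated 18 h, loaded with calcium dye 1 h at 37 C. Agonist mode: compounds added and intracellular calcium fluorescence recorded kinetically for 2 min at 1 sec intervals.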

[14] = target: Muscarinic acetylcholine receptor M1 (Homo sapiens) (UniProt P11229); experiment: Cholinergic receptor muscarinic 1 (CHRM1) small molecule agonists, cell-based qHTS assay (AID 1963589); also: nearly all actives have a fitted effect of over 35% in size
Procedure, shortened: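 Cells were plated and incubated 18 h at 37 C/5% CO2, loaded with calcium dye for 1 h at 37 C, then treated with compounds in DMSO. Fluorescence was recorded kinetically at 1 sec intervals.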

[15] = cAMP Responsive Elements (CRE) small molecule agonists, cell-based qHTS assay (AID 1963590)
Procedure, shortened: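 Cells carrying a CRE-driven beta-lactamase reporter (HEK 293T) are seeded, incubated overnight (18 h), and treated with test compounds for 3 h at 37 C; reporter activity is then detected with a FRET substrate after 2 h at room temperature.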

[16] = cAMP Responsive Elements (CRE) small molecule antagonists, cell-based qHTS assay (AID 1963591; active = well fitted inhibition curve with a large enough effect in the signal ratio in the repeat runs, not every such curve was filed as active; the % refers to the signal ratio)
Procedure, shortened: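 Cells (CRE-bla HEK 293T, DMEM with 10% dialyzed FBS and 25 mM HEPES) are seeded and incubated 18 h. Compounds are added with NKH477 agonist at 0.25 uM final for 3 h, then FRET substrate for 2 h.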

[17] = target: Beta-2 adrenergic receptor (Homo sapiens) (UniProt P07550); experiment: Adrenergic beta2 receptor (ADRB2) small molecule antagonists, cell-based qHTS assay (AID 1963592); also: series mostly up to about 92 µM; nearly all actives have a fitted effect of over 50% in size
Procedure, shortened: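 Assay format: CHO-ADRB2 cells, 18-20hr seeding at 37C/5% CO2, then compound plus 1nM isoproterenol agonist mix for 0.5hr RT. Homogeneous time-resolved fluorescence cAMP detection after 1hr, expressed as 665/615 nm ratio.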

[18] = target: D(2) dopamine receptor (Homo sapiens) (UniProt P14416); experiment: Dopamine D2 receptor (DRD2) small molecule agonists, cell-based qHTS assay (AID 1963594); also: nearly all actives have a fitted effect of over 35% in size
Procedure, shortened: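 HEK293 cells stably expressing human DRD2, pre-treated with PDE inhibitor Ro20-1724 (0.1 mM final) and compound 10 min at room temperature, then stimulated with NKH477 (200nM […]) for 30 min. cAMP read by HTRF (665/620 nm).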

[19] = target: D(2) dopamine receptor (Homo sapiens) (UniProt P14416); experiment: Dopamine D2 receptor (DRD2) small molecule antagonists, cell-based qHTS assay (AID 1963595; active = well fitted inhibition curve with a large enough effect in the signal ratio in the repeat runs, with a control signal flat; the % refers to the signal ratio)
Procedure, shortened: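 HTRF cAMP read-out at 665 and 620 nm emission (340 nm excitation). Antagonist mode: compounds were tested against 12 nM quinpirole in DRD2-HEK293 cells, with 200 nM NKH477 raising cAMP and 0.1 mM Ro20-1724 blocking its breakdown.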

Measured: Potency

D(2) dopamine receptor (Homo sapiens), sequence (P14416 whole entry, looked up): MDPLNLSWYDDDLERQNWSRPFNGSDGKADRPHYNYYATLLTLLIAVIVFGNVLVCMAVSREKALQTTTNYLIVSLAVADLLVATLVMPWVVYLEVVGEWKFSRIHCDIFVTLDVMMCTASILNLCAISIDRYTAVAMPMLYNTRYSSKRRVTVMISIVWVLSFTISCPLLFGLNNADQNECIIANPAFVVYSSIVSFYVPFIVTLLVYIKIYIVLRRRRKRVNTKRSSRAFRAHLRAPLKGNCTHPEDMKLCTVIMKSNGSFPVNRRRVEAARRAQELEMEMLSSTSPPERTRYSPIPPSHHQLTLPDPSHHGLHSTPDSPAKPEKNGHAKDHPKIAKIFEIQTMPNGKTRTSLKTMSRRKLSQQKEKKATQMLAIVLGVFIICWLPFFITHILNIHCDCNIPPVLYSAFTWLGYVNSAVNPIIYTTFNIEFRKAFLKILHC
Muscarinic acetylcholine receptor M1 (Homo sapiens), sequence (P11229 whole entry, looked up): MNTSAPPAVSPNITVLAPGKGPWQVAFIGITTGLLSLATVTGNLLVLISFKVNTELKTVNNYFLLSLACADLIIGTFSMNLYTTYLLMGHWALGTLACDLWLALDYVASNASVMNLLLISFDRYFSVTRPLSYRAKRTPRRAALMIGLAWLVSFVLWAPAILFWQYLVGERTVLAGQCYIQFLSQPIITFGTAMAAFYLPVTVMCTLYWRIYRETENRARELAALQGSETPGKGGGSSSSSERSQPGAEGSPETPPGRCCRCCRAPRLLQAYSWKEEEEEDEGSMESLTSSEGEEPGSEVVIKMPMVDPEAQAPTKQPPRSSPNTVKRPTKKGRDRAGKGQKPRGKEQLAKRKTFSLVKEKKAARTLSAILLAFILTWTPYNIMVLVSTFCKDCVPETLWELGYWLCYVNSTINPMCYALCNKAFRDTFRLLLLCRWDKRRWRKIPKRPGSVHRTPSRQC
Gonadotropin-releasing hormone receptor (Homo sapiens), sequence (P30968 whole entry, looked up): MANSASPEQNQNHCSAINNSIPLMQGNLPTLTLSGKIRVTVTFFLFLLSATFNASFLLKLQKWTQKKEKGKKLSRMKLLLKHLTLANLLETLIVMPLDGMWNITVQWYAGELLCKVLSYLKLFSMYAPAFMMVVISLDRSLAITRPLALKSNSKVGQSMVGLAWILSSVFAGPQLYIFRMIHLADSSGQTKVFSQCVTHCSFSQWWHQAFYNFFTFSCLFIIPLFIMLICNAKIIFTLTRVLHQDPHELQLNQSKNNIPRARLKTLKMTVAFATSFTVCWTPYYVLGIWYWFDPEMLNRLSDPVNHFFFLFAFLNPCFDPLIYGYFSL
5-hydroxytryptamine receptor 2A (Homo sapiens), sequence (P28223 whole entry, looked up): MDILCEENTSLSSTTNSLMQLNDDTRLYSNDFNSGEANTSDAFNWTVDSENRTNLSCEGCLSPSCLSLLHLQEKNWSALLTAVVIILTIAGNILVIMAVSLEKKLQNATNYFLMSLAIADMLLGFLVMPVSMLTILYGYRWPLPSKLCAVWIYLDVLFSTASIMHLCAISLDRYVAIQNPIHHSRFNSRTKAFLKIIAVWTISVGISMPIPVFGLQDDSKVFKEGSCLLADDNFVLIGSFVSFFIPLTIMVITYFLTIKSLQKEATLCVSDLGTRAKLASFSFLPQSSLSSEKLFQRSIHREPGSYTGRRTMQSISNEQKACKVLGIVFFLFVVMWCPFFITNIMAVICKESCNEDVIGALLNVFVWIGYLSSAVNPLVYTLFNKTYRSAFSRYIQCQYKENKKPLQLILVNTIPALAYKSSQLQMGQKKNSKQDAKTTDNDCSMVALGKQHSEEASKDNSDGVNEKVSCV
Beta-2 adrenergic receptor (Homo sapiens), sequence (P07550 whole entry, looked up): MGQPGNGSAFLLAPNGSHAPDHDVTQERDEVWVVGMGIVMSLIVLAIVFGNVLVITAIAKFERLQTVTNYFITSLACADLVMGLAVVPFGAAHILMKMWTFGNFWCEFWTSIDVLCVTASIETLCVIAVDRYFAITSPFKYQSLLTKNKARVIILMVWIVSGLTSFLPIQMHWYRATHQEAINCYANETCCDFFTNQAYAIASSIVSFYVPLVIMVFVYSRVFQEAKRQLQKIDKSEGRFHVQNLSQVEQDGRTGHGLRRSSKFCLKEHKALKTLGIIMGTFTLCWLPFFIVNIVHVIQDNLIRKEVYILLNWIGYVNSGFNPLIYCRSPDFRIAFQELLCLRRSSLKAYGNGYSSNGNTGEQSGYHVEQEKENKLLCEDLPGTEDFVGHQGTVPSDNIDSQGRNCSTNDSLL
KiSS-1 receptor (Homo sapiens), sequence (Q969F8 whole entry, looked up): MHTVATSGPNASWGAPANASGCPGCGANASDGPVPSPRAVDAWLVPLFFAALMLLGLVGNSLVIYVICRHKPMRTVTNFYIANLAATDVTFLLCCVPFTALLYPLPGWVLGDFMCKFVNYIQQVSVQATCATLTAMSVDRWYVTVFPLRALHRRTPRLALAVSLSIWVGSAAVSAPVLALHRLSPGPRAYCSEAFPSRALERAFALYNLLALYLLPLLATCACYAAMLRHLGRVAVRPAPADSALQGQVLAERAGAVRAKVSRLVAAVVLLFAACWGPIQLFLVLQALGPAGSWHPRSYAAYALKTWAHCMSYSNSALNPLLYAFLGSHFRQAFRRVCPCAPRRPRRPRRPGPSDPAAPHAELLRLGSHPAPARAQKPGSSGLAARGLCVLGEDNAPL

COc1cccc(O)c1
inactive: [1] | [2] | [3] | [4] | [5] | [6] | [7] | [8] | [9] | [10] | [11] | [12] | [13] | [14] | [15] | [16] | [17] | [18] | [19]

CCN(CC)C(=O)N(CC)CC
inactive: [1] | [2] | [3] | [4] | [5] | [6] | [7] | [8] | [9] | [10] | [11] | [12] | [13] | [14] | [15] | [16] | [17] | [18] | [19]

CC(=O)c1cccnc1
inactive: [1] | [2] | [3] | [4] | [5] | [6] | [7] | [8] | [9] | [10] | [11] | [12] | [13] | [14] | [15] | [16] | [17] | [18] | [19]

CC(=O)SC[C@@H](Cc1ccccc1)C(=O)NCC(=O)OCc1ccccc1
inactive: [1] | [2] | [3] | [4] | [5] | [6] | [7] | [8] | [9] | [10] | [11] | [12] | [13] | [14] | [15] | [17] | [18] | [19]

Oc1ccc2c(c1)CCC2
inactive: [1] | [2] | [3] | [4] | [5] | [6] | [7] | [8] | [9] | [10] | [11] | [12] | [13] | [14] | [15] | [16] | [18] | [19]

CC(CNC1CCCCC1)OC(=O)c1ccccc1 (stereo not drawn)
inactive: [1] | [2] | [3] | [4] | [5] | [6] | [7] | [8] | [9] | [10] | [11] | [12] | [13] | [14] | [15] | [16] | [18] | [19]

O=C1N(c2ccccc2)c2ccccc2C1(Cc1ccncc1)Cc1ccncc1
inactive: [1] | [2] | [3] | [4] | [5] | [6] | [7] | [8] | [9] | [10] | [11] | [12] | [13] | [14] | [15] | [16] | [17] | [18] | [19]

O=C(O)c1ccccc1Cl
inactive: [1] | [2] | [3] | [4] | [5] | [6] | [7] | [8] | [9] | [10] | [11] | [12] | [13] | [14] | [15] | [17] | [18] | [19]
